Each structure is given as a SMILES string. This is part of a sample that, as a whole, favours compounds with a hit. Of some 79,000 tested, about 15% had one in any assay. Values without a mark were called inactive. Active and inactive are the calls of the source. Cut-off read from the data, not from the text of the source: active = growth inhibition above about 70%; inactive = the rest.

The nature of experiment [1]: NCI Yeast Anticancer Drug Screen. Data for the rad50 strain (AID 155).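 Note: 0% = growth of vehicle-only cultures of the same strain.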 The settings on record: S. cerevisiae rad50 strain growth inhibition; at 50.0 µM; stronger effect = higher value. The essentials:
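Relative growth inhibition (compound vs vehicle) was measured in yeast with a defined repair-gene alteration.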

Experiment [2] can be described thus: NCI Yeast Anticancer Drug Screen. Data for the mec2-1 strain (AID 157). The following applies: S. cerevisiae mec2-1 strain, at 50.0 µM, stronger effect = higher value. The essentials:
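Readout is yeast growth inhibition, normalised to vehicle-treated controls, in the mec2-1 strain exposed to compound.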

Experiment [3] in a line: NCI Yeast Anticancer Drug Screen. Data for the sgs1 mgt1 strain (AID 161).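 Note: 0% = growth of cultures given vehicle only.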 The following applies: S. cerevisiae sgs1 mgt1 strain, at 50.0 µM, stronger effect = higher value. The gist of the method:
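Compounds are added to genetically altered yeast, and growth is compared with cultures given vehicle alone to give percent inhibition.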

Experiment [4] can be described thus: NCI Yeast Anticancer Drug Screen. Data for the cln2 rad14 strain (AID 165).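 Note: 0% = growth equal to vehicle treated cultures.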 The following applies: S. cerevisiae cln2 rad14 strain, at 50.0 µM, stronger effect = higher value. The essentials: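 Relative to vehicle controls, growth inhibition of compound-treated cln2 rad14 yeast was recorded.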
The nature of experiment [5]: NCI Yeast Anticancer Drug Screen. Data for the bub3 strain (AID 167). The following applies: S. cerevisiae bub3 mutant strain, at 50.0 µM, stronger effect = higher value. The gist of the method:
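Screening used yeast with an engineered genetic alteration affecting cell cycle control. Compound-exposed cultures were compared with vehicle cultures, and reduced growth was taken as inhibition.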

The nature of experiment [6]: NCI Yeast Anticancer Drug Screen. Data for the mlh1 rad18 strain (AID 175). The settings on record: S. cerevisiae mlh1 rad18 strain growth inhibition; at 50.0 µM; stronger effect = higher value. The gist of the method:
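Test agents were incubated with a yeast strain of defined genotype (DNA damage repair defect). Inhibition of growth was derived by comparison with vehicle-exposed cultures.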

With `CCCCCCNC1C=CCC1` (stereo unspecified), the growth inhibition in experiment [1] is -5.75%; in experiment [2], -2.55%; in experiment [3], -10.9%; in experiment [4], -15.6%; in experiment [5] it was 5.15%; in experiment [6], 4.25%.
Regarding `CCCCCC1(C(C)C)C(=O)NC(=O)NC1=O`, the growth inhibition was 3.1% in experiment [1]; 8.65% in experiment [2]; 1.5% in experiment [3]; 15.3% in experiment [4]; -0.6% in experiment [5]; 6.35% in experiment [6].
As to `O=C(O)c1ccccc1Cl`, the growth inhibition is -8% in experiment [1]; -11.5% in experiment [2]; 3.75% in experiment [3]; 30.9% in experiment [4]; 5.2% in experiment [5]; 16.4% in experiment [6].
For `[N-]=[N+]=Nc1ccnc2cc(Cl)ccc12`, the growth inhibition in experiment [1] is -29.9%; in experiment [2], -5.55%; in experiment [3], -9.05%; in experiment [4], -68%; in experiment [5] it was -5.45%; in experiment [6], -10.7%.
`CCOC(=O)C1C2(C)NC(=O)C1(Cc1ccccc1)c1cc(C)c(C)cc1O2` (stereo unspecified): the growth inhibition in experiment [1] is -0.75%; in experiment [2] it was 16.5%; in experiment [3], -11.8%; in experiment [4] it was -6.15%; in experiment [5], -3.3%; in experiment [6], 3.45%.
Turning to `Oc1ccc(Br)cc1`, the growth inhibition in experiment [1] was 1.15%; in experiment [2], -18.1%; in experiment [3], -14.4%; in experiment [4], -14.3%; in experiment [5], -15.1%; in experiment [6], -6.5%.
Turning to `O=C1OC(=O)C2CC3C(CC12)C1(Cl)C(Cl)=C(Cl)C3(Cl)C1(Cl)Cl` (stereo unspecified), the growth inhibition in experiment [1] was -15.5%; in experiment [2], -28.2%; in experiment [3], -13.1%; in experiment [4], -5.4%; in experiment [5] it was -17.4%; in experiment [6] it was 3%.
As to `CCC(C)(Cl)c1ccccc1` (stereo unspecified), the growth inhibition is -11.7% in experiment [1]; -21.6% in experiment [2]; -13.6% in experiment [3]; -0.4% in experiment [4]; -21.4% in experiment [5]; -14.1% in experiment [6].
For the compound `O=c1sc2ccccc2n1CC1CS1` (stereo unspecified), the growth inhibition in experiment [1] was 22.4%; in experiment [2], -10.1%; in experiment [3], -8.75%; in experiment [4] it was 5.25%; in experiment [5], -27.1%; in experiment [6], -0.25%.
On to `O=C(C(F)(F)Cl)C(F)(F)Cl`, for which the growth inhibition in experiment [1] was 13.8%; in experiment [2], -14.9%; in experiment [3], 6.85%; in experiment [4], 15.6%; in experiment [5] it was -15.2%; in experiment [6], 24.3%.
As for `O=C(N/N=C/c1ccc(N(CCCl)CCCl)cc1)c1ccc(N(CCCl)CCCl)cc1`, the growth inhibition in experiment [1] is 30.6%; in experiment [2] it was 4.65%; in experiment [3] it was 26.6%; in experiment [4] it was 37.8%; in experiment [5], 4.55%; in experiment [6], 7.9%.
Turning to `Nc1ccc(Cl)cc1.Nc1ccc(Cl)cc1.Nc1ccc(Cl)cc1.O=C([O-])C(=O)[O-].O=C([O-])C(=O)[O-].[H+].[Ru+5]`, the growth inhibition in experiment [1] was 18.4%; in experiment [2] it was 20.7%; in experiment [3], 13.3%; in experiment [4], 27.5%; in experiment [5] it was 26.6%; in experiment [6] it was 34.5%.
As to `CCC(=O)OC1(c2ccccc2)CCN(C/C=C/c2cccc3ccccc23)CC1`, the growth inhibition in experiment [1] was 86.3% (active); in experiment [2] it was 76.2% (active); in experiment [3], 89% (active); in experiment [4], 62.8%; in experiment [5] it was 83% (active); in experiment [6], 87.2% (active).
For `Cc1ccccc1.[C-]#[O+].[C-]#[O+].[C-]#[O+].[W]`, the growth inhibition in experiment [1] was -11.5%; in experiment [2], -1.2%; in experiment [3] it was 2%; in experiment [4], 28.2%; in experiment [5], 24.9%; in experiment [6], -8.05%.
Consider `COc1ccc2nc3ccccc3c(NCCCN(C)CCCl)c2c1`, for which the growth inhibition in experiment [1] is 67.8%; in experiment [2], 56.5%; in experiment [3], 57.8%; in experiment [4] it was 50.5%; in experiment [5], -0.5%; in experiment [6], 66.2%.
With `CCC(=O)C(c1ccccc1)(c1ccccc1)C(C)CN(C)C` (stereo unspecified), the growth inhibition in experiment [1] was -8.7%; in experiment [2] it was -9.2%; in experiment [3] it was 9.35%; in experiment [4], -5.55%; in experiment [5], -4.9%; in experiment [6] it was -6.35%.
As for `O=C1C=CC(=O)N1CO`, the growth inhibition in experiment [1] is 23.2%; in experiment [2], 19.2%; in experiment [3], 9%; in experiment [4], 6.4%; in experiment [5], 26.9%; in experiment [6] it was 9.25%.
Turning to `S=C(N/N=C\c1cccc(I)c1)NC1CN2CCC1CC2` (stereo unspecified), the growth inhibition in experiment [1] is 19.1%; in experiment [2] it was 3.25%; in experiment [3], 14.4%; in experiment [4] it was 14.8%; in experiment [5], 3.2%; in experiment [6] it was 13.9%.
As for `CCOC(=O)/C(C#N)=C(/SC)N1CC1`, the growth inhibition was 1.9% in experiment [1]; 12% in experiment [2]; 1.4% in experiment [3]; -7.2% in experiment [4]; 6.8% in experiment [5]; -2% in experiment [6].
Turning to `O=C(O)C(O)(c1ccccc1)c1ccco1` (stereo unspecified), the growth inhibition in experiment [1] is 12.8%; in experiment [2] it was 1.8%; in experiment [3], -5.25%; in experiment [4] it was 21.3%; in experiment [5], -28.9%; in experiment [6] it was 12.7%.
As to `O=[As]c1ccc(C(=O)Cl)cc1` (stereo unspecified), the growth inhibition is -2.3% in experiment [1]; -16.4% in experiment [2]; -20.1% in experiment [3]; 2.15% in experiment [4]; -25.3% in experiment [5]; 0.45% in experiment [6].

These data come from PubChem BioAssay (NCI).
